Experimental data taken from PubChem BioAssay (NCATS).
Records with an inconclusive call do not appear. Calls of active or inactive are those of the source. Unless noted, calls come from the whole dose curve; as a rule, active = well fitted curve in the direction sought with a large enough effect; inconclusive = small, poorly fitted or top-dose-only effect, or another doubt; inactive = no such curve, though single readings can be large; an effect the other way counts as inactive or inconclusive. Where a SMILES comes first, the peptide text is derived from it. Bridges are numbered along the chain shown (N, C = ends). [ ]: non-standard residue; d: D form. hArg = N=C(N)NCCCC[C@H](N)C(=O)O; Mpa = O=C(O)CCS

Tests used:
[1] = target: Voltage-gated inwardly rectifying potassium channel KCNH2 (Homo sapiens) (UniProt Q12809); experiment: qHTS Assay for Small Molecule Inhibitors of the Human hERG Channel Activity (AID 588834);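 note: lower thallium flux fluorescence means stronger hERG block; nearly all actives have a fitted effect of over 50% in size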; note: potency is the fitted concentration of half-maximal effect
Chain of Voltage-gated inwardly rectifying potassium channel KCNH2 (Homo sapiens) (Q12809 whole entry, looked up): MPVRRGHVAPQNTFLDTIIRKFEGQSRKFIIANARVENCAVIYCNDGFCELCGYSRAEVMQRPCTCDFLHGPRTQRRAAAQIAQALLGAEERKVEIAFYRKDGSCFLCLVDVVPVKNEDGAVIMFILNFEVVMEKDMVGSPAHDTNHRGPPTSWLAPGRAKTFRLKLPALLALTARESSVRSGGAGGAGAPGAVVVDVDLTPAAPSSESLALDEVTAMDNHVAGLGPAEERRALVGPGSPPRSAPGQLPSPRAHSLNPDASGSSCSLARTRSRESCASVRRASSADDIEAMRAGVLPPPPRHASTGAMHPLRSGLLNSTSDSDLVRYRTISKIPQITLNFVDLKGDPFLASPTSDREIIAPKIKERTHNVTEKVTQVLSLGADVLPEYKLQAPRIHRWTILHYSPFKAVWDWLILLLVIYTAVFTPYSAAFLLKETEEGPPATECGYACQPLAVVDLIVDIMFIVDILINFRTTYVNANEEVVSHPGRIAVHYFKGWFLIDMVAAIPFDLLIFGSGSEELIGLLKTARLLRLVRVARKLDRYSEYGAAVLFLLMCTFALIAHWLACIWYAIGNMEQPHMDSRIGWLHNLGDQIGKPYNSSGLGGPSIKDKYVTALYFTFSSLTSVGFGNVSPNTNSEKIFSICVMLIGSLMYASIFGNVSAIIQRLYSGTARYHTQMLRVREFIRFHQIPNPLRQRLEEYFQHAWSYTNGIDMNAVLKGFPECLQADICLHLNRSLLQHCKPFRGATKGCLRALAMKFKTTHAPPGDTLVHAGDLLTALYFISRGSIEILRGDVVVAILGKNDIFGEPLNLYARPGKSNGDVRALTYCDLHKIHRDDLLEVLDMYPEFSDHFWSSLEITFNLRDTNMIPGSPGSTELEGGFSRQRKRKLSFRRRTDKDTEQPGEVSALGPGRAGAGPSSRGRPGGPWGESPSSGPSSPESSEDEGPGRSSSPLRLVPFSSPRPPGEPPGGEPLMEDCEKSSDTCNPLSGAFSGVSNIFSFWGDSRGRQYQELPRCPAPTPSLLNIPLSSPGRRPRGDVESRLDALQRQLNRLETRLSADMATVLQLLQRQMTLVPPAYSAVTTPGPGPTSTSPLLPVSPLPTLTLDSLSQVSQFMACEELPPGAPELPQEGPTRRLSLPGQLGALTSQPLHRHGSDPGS
Procedure, shortened: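 Blockade is seen as reduced FluxOR thallium-flux fluorescence in U2OS cells expressing hERG from a BacMam construct, in Opti-MEM with 2% FCS. Concentration-response data fitted to the Hill equation for AC50.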

[2] = target: Luciferin 4-monooxygenase (Photinus pyralis) (UniProt P08659); experiment: Biochemical firefly luciferase enzyme assay for NPC (AID 624030); note: nearly all actives have a fitted effect of over 70% in size; note: potency is the fitted concentration of half-maximal effect
Chain of Luciferin 4-monooxygenase (Photinus pyralis) (P08659 whole entry, looked up): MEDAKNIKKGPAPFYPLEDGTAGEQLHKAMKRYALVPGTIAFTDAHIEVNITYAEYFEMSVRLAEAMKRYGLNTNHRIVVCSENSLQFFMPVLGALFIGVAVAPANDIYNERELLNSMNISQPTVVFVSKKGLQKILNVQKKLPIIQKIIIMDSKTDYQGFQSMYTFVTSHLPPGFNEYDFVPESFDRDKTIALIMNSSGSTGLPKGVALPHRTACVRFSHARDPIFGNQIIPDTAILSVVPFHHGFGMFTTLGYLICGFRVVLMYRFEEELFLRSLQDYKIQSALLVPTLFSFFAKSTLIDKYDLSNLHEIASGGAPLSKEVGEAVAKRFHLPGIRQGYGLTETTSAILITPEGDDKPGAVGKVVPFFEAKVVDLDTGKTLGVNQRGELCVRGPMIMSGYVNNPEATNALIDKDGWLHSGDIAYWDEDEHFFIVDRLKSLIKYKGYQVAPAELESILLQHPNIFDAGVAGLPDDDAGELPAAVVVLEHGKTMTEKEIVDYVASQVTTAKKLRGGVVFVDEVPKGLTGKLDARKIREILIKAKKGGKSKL
Procedure, shortened: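 Direct inhibition of firefly luciferase enzyme (10 nM final, 50 mM Tris Acetate) assessed by luminescence within 5 minutes. Percent activity scaled between DMSO and PTC124 positive control, with concentration-effect curves classified by fit quality and response.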

[3] = S16 Schwann cell viability assay (CellTiter-Glo assay) (AID 624031);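 note: native untransfected S16 rat Schwann cells; series mostly up to about 58 µM; plate controls were DMSO-treated cells for no effect and cell-free wells for full effect; nearly all actives have a fitted effect of over 70% in size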
Procedure, shortened: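 Counter-screen for cytotoxicity: parental S16 rat Schwann cells lacking the PMP22 reporters, treated 24 h with compound, viability from cellular ATP by CellTiter-Glo luminescence, normalized to DMSO (0%) and no-cell wells.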

[4] = S16 Schwann cell PMP22 intronic element firefly luciferase assay (AID 624032); note: nearly all actives have a fitted effect of over 30% in size; note: potency is the fitted concentration of half-maximal effect
Procedure, shortened: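 Luciferase reporter of PMP22 intronic-element expression in stably transfected S16 rat Schwann cells, read by ONE-Glo luminescence after 24 h compound exposure at 37 C. Activity scaled between DMSO (0%) and positive-control PTC124; concentration-effect curves quality-classified.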

[5] = S16 Schwann cell PMP22 intronic element beta-lactamase assay (AID 624044; calls by dose curve;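 note: 0% = DMSO and -100% = potassium clavulanate positive control; nearly all actives have a fitted effect of over 15% in size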)
Procedure, shortened: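 Rat S16 Schwann cells with beta-Lac driven by a PMP22 intronic element, compound-treated 24 h at 37 °C. LiveBLAzer FRET B/G read: 460 nm normalized to potassium clavulanate vs DMSO; 535 nm FRET as viability; concentration-effect curves classified.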

[6] = qHTS assay for small molecule agonists of the antioxidant response element (ARE) signaling pathway (AID 651741; active = well fitted activation curve with a large enough effect in the signal ratio; the % refers to the signal ratio; note: % of control where 0% means no effect)
Procedure, shortened: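 Quantitative HTS in HepG2 cells stably expressing an ARE-beta-lactamase reporter; 16 h compound exposure at 37 C, followed by 2 h room-temperature incubation with LiveBLAzer B/G FRET substrate and fluorescence measurement.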

[7] = qHTS assay for small molecule activators of the p53 signaling pathway (AID 651743; active = well fitted activation curve with a large enough effect in the signal ratio, not every such curve was filed as active; the % refers to the signal ratio; note: series mostly up to about 92 µM; % of control where 0% means no effect); details: HCT-116 p53RE-bla, beta-lactamase FRET ratio, 16 h; stronger effect = higher value
Procedure, shortened: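 Read-out is fluorescence intensity from the LiveBLAzer B/G FRET substrate, added for 2 hours at room temperature after HCT-116 p53RE-bla cells had been incubated with compounds for 16 hours at 37 C.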

C[C@@H]1O[C@@H](OC[C@H]2O[C@@H](Oc3c(-c4ccc(O)c(O)c4)oc4cc(O)cc(O)c4c3=O)[C@H](O)[C@@H](O)[C@@H]2O)[C@H](O)[C@H](O)[C@H]1O
inactive: Potency [1] | Potency [2]

O=C(O)Cc1ccc(CCNS(=O)(=O)c2ccc(Cl)cc2)cc1
inactive: Potency [1] | Potency [2] | outcome [3]

O=C(O)Cc1cn(-c2ccccc2)nc1-c1ccc(Cl)cc1
inactive: Potency [1] | Potency [2] | outcome [3]

CCCCCCCCCCOc1cc2c(=O)c(C(=O)OCC)c[nH]c2cc1OCC
inactive: Potency [1] | Potency [2]

Cn1c(=O)c2c(ncn2CCO)n(C)c1=O
inactive: Potency [1] | Potency [2] | outcome [3] | Potency [4]

C[C@H]1COc2c(C3(N)CC3)c(F)cc3c(=O)c(C(=O)O)cn1c23
inactive: Potency [1] | Potency [2] | outcome [3] | Potency [4]

O=C(O)c1ccc(OCCCOc2ccc(C(=O)O)cc2)cc1
inactive: Potency [1] | Potency [2] | outcome [3]

CC(=O)NCc1c(I)c(NC(C)=O)c(I)c(C(=O)O)c1I
inactive: Potency [1] | Potency [2] | outcome [3] | Potency [4]

CN1C[C@@H]2C[C@H]1CN2c1cc2c(cc1F)c(=O)c(C(=O)O)cn2C1CC1
inactive: Potency [1] | Potency [2] | outcome [3]

CC[N+](C)(CC)CCOC(=O)C1c2ccccc2Oc2ccccc21
inactive: Potency [1] | Potency [2] | outcome [3] | Potency [4]

COc1ccc(C(=O)N2CCN(CC(=O)N3CCOCC3)CC2)cc1
inactive: Potency [1] | Potency [2] | outcome [3]

CCN(CC)CCOC(=O)C(c1ccccc1)c1ccccc1
active: Potency [1] 2 µM
inactive: Potency [2] | outcome [3]

O[C@@H]1CO[C@H]2[C@@H]1OC[C@@H]2O
inactive: Potency [1] | Potency [2] | outcome [3] | Potency [4]

CC(CSC(=O)c1ccccc1)C(=O)N1C[C@@H](Sc2ccccc2)C[C@H]1C(=O)O (stereo partly drawn)
inactive: Potency [1] | Potency [2] | outcome [3] | Potency [4]

NC(=O)CCCCC1CCSS1 (stereo not drawn)
inactive: Potency [1] | Potency [2] | outcome [3] | Potency [4]

CC1(C)[C@@H](OC(=O)CCC(=O)O)CC[C@]2(C)[C@H]3C(=O)C=C4[C@@H]5C[C@@](C)(C(=O)O)CC[C@]5(C)CC[C@@]4(C)[C@]3(C)CC[C@@H]12
inactive: Potency [1]

O=C(O)c1ccccc1OP(=O)(O)O
inactive: Potency [1] | Potency [2] | outcome [3] | Potency [4]

NCC1CCC(C(=O)Oc2ccc(CCC(=O)O)cc2)CC1 (stereo not drawn)
inactive: Potency [1] | Potency [2] | outcome [3]

O=C(O)c1cc(=O)c2ccccc2o1
inactive: Potency [1] | Potency [2] | outcome [3]

CCN(CC)CCc1nc(-c2ccccc2)no1
inactive: Potency [1] | Potency [2] | outcome [3]

O=C(O)CCC(=O)O
inactive: Potency [1] | Potency [2] | outcome [3]

Cc1onc(-c2ccccc2)c1-c1ccc(S(N)(=O)=O)cc1
inactive: Potency [1] | Potency [2] | outcome [3] | Potency [4]

NC(=O)[C@@H]1CSSCCC(=O)N[C@@H](CCCCN=C(N)N)C(=O)NCC(=O)N[C@@H](CC(=O)O)C(=O)N[C@@H](Cc2c[nH]c3ccccc23)C(=O)N2CCC[C@H]2C(=O)N1 ([Mpa][hArg]GDWPC-NH2; disulfide 1-7)
inactive: Potency [1] | Potency [2] | outcome [3] | Potency [4]

CCCOC(=O)c1ccc(N)cc1
inactive: Potency [1] | Potency [2] | outcome [3] | Potency [4] | outcome [5]

CC(CN(C)C)C(C)(O)Cc1ccc(Cl)cc1 (stereo not drawn)
inactive: Potency [2] | outcome [3] | Potency [4]
active: Potency [1] 14.1 µM

C[N+](C)(C)CC[N+]1(C)Cc2c(Cl)c(Cl)c(Cl)c(Cl)c2C1
inactive: Potency [1] | Potency [2] | outcome [3] | Potency [4]

CN1C(C)(C)CCCC1(C)C
inactive: Potency [1] | Potency [2] | outcome [3] | Potency [4]

CN(C(=O)c1c(O)c2ccccc2n(C)c1=O)c1ccccc1
inactive: Potency [1] | Potency [2] | outcome [3] | Potency [4]

O=C(O)c1ccccc1C(=O)Nc1ccc(S(=O)(=O)Nc2nccs2)cc1
inactive: Potency [1] | Potency [2] | outcome [3] | Potency [4]

COc1ccc(Cc2cnc(N)nc2N)cc1OC
inactive: Potency [1] | Potency [2] | outcome [3] | Potency [4]

COc1ccc(C(=O)NCc2ccc(OCCN(C)C)cc2)cc1OC
inactive: Potency [1] | Potency [2] | outcome [3] | Potency [4]

NS(=O)(=O)c1ccc(NC(=O)CCC(=O)O)cc1
inactive: Potency [1] | Potency [2] | outcome [3] | Potency [4]

Cc1ccc(S(=O)(=O)NC(=O)NC2CCCCCCC2)cc1
inactive: Potency [1] | Potency [2] | outcome [3] | Potency [4] | outcome [5]

CCN(CC)S(=O)(=O)c1ccc(C(=O)O)cc1
inactive: Potency [1] | Potency [2] | outcome [3] | Potency [4] | outcome [5]

Cc1c(C)c2c(c(C)c1OC(=O)c1cccnc1)CC[C@@](C)(CCC[C@H](C)CCC[C@H](C)CCCC(C)C)O2
inactive: Potency [1] | Potency [2] | outcome [3] | Potency [4]

NC(=O)CC[C@@H](N)C(=O)O
inactive: Potency [1] | Potency [2] | outcome [3] | Potency [4] | outcome [5]

Cc1c(NC(C)C)c(=O)n(-c2ccccc2)n1C
inactive: Potency [1] | Potency [2] | outcome [3] | Potency [4]

Cn1c([N+](=O)[O-])cnc1COC(N)=O
inactive: Potency [1] | Potency [2] | outcome [3] | Potency [4]

CC(=O)Oc1cccc(C)c1
inactive: Potency [1] | Potency [2] | outcome [3] | Potency [4]

O=C(Cn1ccnc1[N+](=O)[O-])NCc1ccccc1
inactive: Potency [1] | Potency [2] | outcome [3] | Potency [4] | outcome [5]

Cc1cc(C)c(NC(=O)CN(CC(=O)O)CC(=O)O)c(C)c1Br
inactive: Potency [1] | Potency [2] | outcome [3] | Potency [4]

O=C(Cn1ccnc1[N+](=O)[O-])NCCO
inactive: Potency [1] | Potency [2] | outcome [3] | Potency [4]

CC(=O)Oc1cccc(O)c1
inactive: Potency [1] | Potency [2] | outcome [3] | Potency [4] | outcome [5]

CC(=O)SC[C@@H](Cc1ccccc1)C(=O)NCC(=O)OCc1ccccc1
inactive: Potency [1] | Potency [2] | outcome [3] | Potency [4] | outcome [5]

O=C(NCN1CCOCC1)c1cnccn1
inactive: Potency [1] | Potency [2] | outcome [3] | Potency [4]

CCCCCCCC(=O)OCC(O)CO (stereo not drawn)
inactive: Potency [1] | Potency [2] | outcome [3] | Potency [4]

CNc1c2c(nn1C)CCCC2
inactive: Potency [1] | Potency [2] | outcome [3] | Potency [4]

Cc1[nH]c(C)c(Cl)c(=O)c1Cl
inactive: Potency [1] | Potency [2] | outcome [3] | Potency [4]

COC(=O)c1ccccc1C(=O)c1ccc(OCCN2CCCCC2)cc1
inactive: Potency [1] | Potency [2] | outcome [3] | Potency [4]

Nc1ccncc1N
inactive: Potency [1] | Potency [2] | outcome [3] | Potency [4]

CCOC(N)=O
inactive: Potency [1] | Potency [2] | outcome [3] | Potency [4]

Nc1c2c(nc3c1CCC3)CCCC2
inactive: Potency [1] | Potency [2] | outcome [3] | Potency [4]

C[C@@H]1CCC[C@H](C)N1
inactive: Potency [1] | Potency [2] | outcome [3] | Potency [4]

CCOC(=O)[C@H](CCc1ccccc1)N[C@@H](C)C(=O)N1CCC[C@H]1C(=O)O
active: Potency [4] 0.0144 µM
inactive: Potency [1] | Potency [2] | outcome [3]

O=C(O)CCCc1ccccc1
inactive: Potency [1] | Potency [2] | outcome [3] | Potency [4]

CCCCC1(COC(=O)CCC(=O)O)C(=O)N(c2ccccc2)N(c2ccccc2)C1=O
inactive: Potency [1] | Potency [2] | outcome [3] | Potency [4] | outcome [5]

Nc1ncnc2c1ncn2[C@@H]1O[C@H](COP(=O)(O)O)[C@@H](O)[C@H]1O
inactive: Potency [1] | Potency [2] | outcome [3] | Potency [4]

CC(=O)N(CC(O)CO)c1c(I)c(C(=O)NCC(O)CO)c(I)c(C(=O)NCC(O)CO)c1I (stereo not drawn)
inactive: Potency [1] | Potency [2] | outcome [3] | Potency [4]

Cc1cc(-n2nc3ccc(Cl)cc3n2)c(O)c(C(C)(C)C)c1
inactive: Potency [1] | Potency [2] | outcome [3] | Potency [4]

O=C(NCCCN1CCOCC1)c1ccc(Cl)cc1
inactive: Potency [1] | outcome [3] | Potency [4]

Cc1ccc(S(=O)(=O)NC(=O)NC2CCCCC2)cc1
inactive: Potency [1] | outcome [3]

O=C(O)CNC(=O)c1ccccc1I
inactive: Potency [1] | outcome [3] | Potency [4]

C=CCSCC1Nc2cc(Cl)c(S(N)(=O)=O)cc2S(=O)(=O)N1 (stereo not drawn)
inactive: Potency [1] | outcome [3]

O=C(OOC(=O)c1ccccc1)c1ccccc1
inactive: Potency [1] | Potency [2] | outcome [3] | Potency [6] | activation [7] -0.427%

CN1CCCN=C1COC(=O)C(O)(c1ccccc1)C1CCCCC1 (stereo not drawn)
active: Potency [1] 2.82 µM
inactive: Potency [2] | Potency [4] | outcome [5]

CC(C)(C)C(=O)OCOC(=O)[C@@H]1N2C(=O)[C@@H](NC(=O)[C@H](N)c3ccccc3)[C@H]2SC1(C)C
inactive: Potency [1] | Potency [2] | outcome [3] | Potency [4] | outcome [5]

NNC(=O)CP(=O)(c1ccccc1)c1ccccc1
inactive: Potency [1] | Potency [2] | outcome [3] | outcome [5]

C[C@@H](N)C(=O)O
inactive: Potency [1] | Potency [2] | outcome [3] | Potency [4] | outcome [5]

Cc1ccccc1N=Nc1ccc(N=Nc2c(O)ccc3ccccc23)c(C)c1
inactive: Potency [1] | Potency [2] | outcome [3] | Potency [4] | outcome [5]

O=C(O)Cn1c(C(=O)Nc2nc(-c3ccccc3Cl)cs2)cc2ccccc21
inactive: Potency [1] | outcome [5]
active: Potency [2] 12.8 µM
